Inconclusive results are not listed. A call without a number means that no potency is given here. The source made the active and inactive calls. Calls follow the shape of the dose curve; as a rule, active = well fitted inhibition curve with a large enough effect; inconclusive = small, poorly fitted or top-dose-only effect; inactive = no such curve, though single readings can be large or run the other way.
Molecular target: Tyrosine-protein kinase Yes (Homo sapiens) (UniProt P07947)
Test: qHTS for small molecule inhibitors of Yes1 kinase: Primary Screen (AID 686947); also: nearly all actives have a fitted effect of over 60% in size
Details: Yes1 kinase biochemical qHTS inhibition; series mostly up to 76.9 µM
Summary of the method: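 Yes1 (4 nM) preincubated 20 min with compound, then 60 min room-temperature reaction with 0.1 mM ATP and 0.3 mg/mL poly(E4Y) in pH 7.5 Tris, 10 mM MgCl2. ADP measured by ADP-Glo luminescence, normalised to enzyme/no-enzyme controls.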
Potency is read from the fitted curve at half-maximal effect.

Chain of Tyrosine-protein kinase Yes (Homo sapiens) (P07947 whole entry, looked up): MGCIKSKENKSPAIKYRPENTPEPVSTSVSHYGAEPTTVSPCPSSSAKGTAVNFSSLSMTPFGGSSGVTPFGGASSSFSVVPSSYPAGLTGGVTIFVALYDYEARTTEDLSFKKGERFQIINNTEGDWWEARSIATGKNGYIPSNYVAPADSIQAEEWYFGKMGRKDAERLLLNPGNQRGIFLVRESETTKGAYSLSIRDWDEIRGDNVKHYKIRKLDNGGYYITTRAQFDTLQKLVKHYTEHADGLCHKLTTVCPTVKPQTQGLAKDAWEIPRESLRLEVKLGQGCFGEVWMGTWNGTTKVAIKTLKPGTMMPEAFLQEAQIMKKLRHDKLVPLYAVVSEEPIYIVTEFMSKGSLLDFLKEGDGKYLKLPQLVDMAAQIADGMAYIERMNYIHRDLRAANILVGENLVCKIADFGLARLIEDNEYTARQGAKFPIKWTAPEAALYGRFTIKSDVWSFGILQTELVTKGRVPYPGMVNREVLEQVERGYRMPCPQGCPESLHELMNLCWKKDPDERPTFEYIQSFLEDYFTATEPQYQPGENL

SMILES	Potency
CCOc1cc(N2CCC(O)CC2)ccc1Nc1ncc2c(n1)N(C)c1ccccc1C(=O)N2C	inactive
CCCS(=O)(=O)Nc1ccc(F)c(C(=O)c2c[nH]c3ncc(-c4ccc(Cl)cc4)cc23)c1F	1370 nM (active)
CCOC(=O)C1=C[C@@]2(CC)CCCN3CCc4c(n1c1ccccc41)[C@H]32	inactive
COCC(=O)NCC=Cc1ccc2ncnc(Nc3ccc(Oc4ccc(C)nc4)c(C)c3)c2c1	5470 nM (active)
CCN(CC)CCCC(C)Nc1nc(C)cc(Nc2ccc3nc(C)cc(N)c3c2)n1 (stereo not drawn)	inactive
COc1c(Cl)cc2c([nH]c3cnccc32)c1NC(=O)c1cccnc1C	inactive
OCCn1cc(-c2cnc3nnn(Cc4ccc5ncccc5c4)c3n2)cn1	inactive
Cc1[nH]c(=O)c(C#N)cc1-c1ccc2nccn2c1	inactive
Cc1cc([C@@H](C)Nc2ccccc2C(=O)O)c2nc(N3CCOCC3)cc(=O)n2c1	inactive
C[C@@H]1C[C@H]2[C@@H]3CCC4=CC(=O)C=C[C@]4(C)C3(F)[C@@H](O)C[C@]2(C)[C@@]1(O)C(=O)CO (stereo partly drawn)	34500 nM (active)
CCC(C)(C)C(=O)O[C@H]1C[C@@H](C)C=C2C=C[C@H](C)[C@H](CC[C@@H]3C[C@@H](O)CC(=O)O3)[C@H]21	inactive
CC(C)OC(=O)C1=CN(C(=O)c2ccc(F)c(F)c2)CC(C)(C)c2c1[nH]c1ccccc21	inactive
Cn1c(=O)c(F)c(Nc2ccc(I)cc2F)c2c(=O)n(C[C@@H](O)CO)cnc21	inactive
CN(C)c1ccc(Nc2nc(N)n(C(=O)c3c(F)cccc3F)n2)cc1	772 nM (active)
O=C(Nc1ccc(F)c(C(F)(F)F)c1)Nc1nnc(-c2ccncc2)s1	inactive
CCCS(=O)(=O)Nc1ccc(F)c(C(=O)c2c[nH]c3ncc(Cl)cc23)c1F	173 nM (active)
COc1cccc2cc(-c3nc(C4CCC(C(=O)O)CC4)n4ncnc(N)c34)[nH]c12 (stereo not drawn)	68.8 nM (active)

SMILES	Potency
CCC(C)n1ncn(-c2ccc(N3CCN(c4ccc(OC[C@H]5CO[C@](Cn6cncn6)(c6ccc(Cl)cc6Cl)O5)cc4)CC3)cc2)c1=O (stereo partly drawn)	inactive
CCOC(=O)N[C@@H]1CC[C@@H]2[C@@H](C1)C[C@H]1C(=O)O[C@H](C)[C@H]1[C@@H]2C=Cc1ccc(-c2cccc(F)c2)cn1	inactive
C[C@]1(c2nc3c(C(N)=O)cccc3[nH]2)CCCN1	inactive
NC(=O)c1ccc(-c2nc(-c3ccc4c(c3)OCCO4)c(-c3ccccn3)[nH]2)cc1	inactive
Cc1cc(-c2nnc3n2CCCCC3)c(C)n1-c1ccc(F)cc1	34500 nM (active)
COc1ccc(COc2cc3oc(=O)c4cc(C(C)O)ccc4c3cc2OC)cc1 (stereo not drawn)	inactive
COc1ccc(CC2=NN3C([C@@H](CCc4ccccc4)[C@@H](C)O)=NC(C)C3C(=O)N2)cc1OC (stereo partly drawn)	inactive
Cn1cc(-c2ccc3nnc(C(F)(F)c4ccc5ncccc5c4)n3n2)cn1	inactive
CC(C)(N)C(=O)N[C@H](COCc1ccccc1)C(=O)N1CCC2(CC1)CN(S(C)(=O)=O)c1ccccc12	inactive
CN(C(=O)c1ccc(F)cc1C(F)(F)F)C1CCN(c2nnc(-c3ccnn3C)c3ccccc23)CC1	inactive
NC(=O)c1ccc(-c2nc(-c3ccc4c(c3)OCO4)c(-c3ccccn3)[nH]2)cc1	inactive
CC[C@@H](C)[C@H](NC(=O)[C@H](CC1CCCCC1)NC(=O)c1ccno1)C(=O)N1CCC2(CCc3ccccc32)CC1	inactive
CS(=O)(=O)Oc1ccc2c(NC(N)=O)c(C(=O)c3ccc(Cl)cc3Cl)oc2c1	inactive
CN(C)c1ccc(C2Nc3ccc4ccccc4c3C3=C2C(=O)CC(C)(C)C3)cc1Br (stereo not drawn)	inactive
COc1cc2c(cc1OC)CN(CCc1ccc(NC(=O)c3cccc4c(=O)c5cccc(OC)c5[nH]c34)cc1)CC2	inactive
O=C(NOC[C@H](O)CO)c1ccc(F)c(F)c1Nc1ccc(I)cc1F	inactive
